Data: PubChem BioAssay AID1903 (Southern Research Specialized Biocontainment Screening …, 2009)
Among all 310,000 compounds or so, about 1,200 (0.39%) were called active. Not all results are given here. Results with a measured potency or affinity are listed apart. Unmarked numbers belong to inactive results. No rule for the calls is given here.

Molecular target: Large T antigen (Simian virus 40) (UniProt P03070)
Assay: TAg ATPase/helicase activity blockers – biochemical (AID 1903)
Settings: SV40 large T antigen ATPase/helicase inhibition assay; at 20 µM; stronger effect = higher value

Large T antigen (Simian virus 40), sequence (P03070 whole entry, looked up): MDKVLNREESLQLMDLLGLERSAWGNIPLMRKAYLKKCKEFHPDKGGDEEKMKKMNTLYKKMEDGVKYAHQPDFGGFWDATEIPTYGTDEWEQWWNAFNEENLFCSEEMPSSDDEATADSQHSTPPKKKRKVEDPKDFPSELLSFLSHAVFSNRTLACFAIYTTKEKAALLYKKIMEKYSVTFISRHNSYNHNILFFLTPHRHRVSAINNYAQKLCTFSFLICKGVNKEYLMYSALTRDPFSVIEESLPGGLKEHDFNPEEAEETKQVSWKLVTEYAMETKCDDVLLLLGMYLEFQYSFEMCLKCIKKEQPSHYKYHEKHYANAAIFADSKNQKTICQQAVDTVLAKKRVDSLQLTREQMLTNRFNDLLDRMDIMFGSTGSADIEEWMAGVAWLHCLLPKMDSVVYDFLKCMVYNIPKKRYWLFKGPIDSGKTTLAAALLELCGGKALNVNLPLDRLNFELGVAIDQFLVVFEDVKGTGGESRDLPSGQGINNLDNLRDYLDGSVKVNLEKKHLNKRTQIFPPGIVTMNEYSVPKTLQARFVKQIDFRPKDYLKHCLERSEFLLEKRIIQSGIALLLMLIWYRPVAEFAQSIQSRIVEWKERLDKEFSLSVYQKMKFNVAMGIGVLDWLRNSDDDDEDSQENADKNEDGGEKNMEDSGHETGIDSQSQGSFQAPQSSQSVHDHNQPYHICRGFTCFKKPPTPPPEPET

For `O=C(/C=C/c1ccc(Cl)cc1)c1ccc([N+](=O)[O-])o1`, which inhibition is on record?
Its inhibition is 34.3%.

Which inhibition does the source give for `Cc1cccc(NC(=O)c2ccc([N+](=O)[O-])o2)c1C` here?
Its inhibition is -1.78%.

Which inhibition does the source give for `COc1ccc(/C=C/C(=O)c2ccc([N+](=O)[O-])o2)cc1` here?
The inhibition was 2.57%.

For `Cc1ccc(/C=C/C(=O)c2ccc([N+](=O)[O-])o2)cc1`, which inhibition is on record?
The inhibition was 24.6%.

`Cc1cccc(/C=C/C(=O)c2ccc([N+](=O)[O-])o2)c1` was tested. Which inhibition did it give?
The inhibition was 27.2%.

Which inhibition does the source give for `COc1ccc(/C=C/C(=O)c2ccc([N+](=O)[O-])o2)cc1OC` here?
The inhibition was 17.4%.

For `CC(=O)CC1(C)OC(N)=C(C#N)C1(C#N)C#N` (stereo unspecified), which inhibition is on record?
Its inhibition is 5.62%.

`N#Cc1ccc(C(=O)Nc2cc(-c3ccccc3)nn2-c2ccccc2)cc1` was tested. Which inhibition did it give?
Its inhibition is 2.51%.

For `Cc1cc(-c2sccc2C)nc(-n2cccc2)n1`, which inhibition is on record?
Its inhibition is 1.14%.

`O=C1Nc2ccccc2Nc2ccccc21` was tested. Which inhibition did it give?
The inhibition was 0.33%.

For `Cc1ccc(N=C2CCCCCN2C)c(C#N)c1`, which inhibition is on record?
Its inhibition is 15.4%.

For `CCN(CC)CCC(=O)N1c2ccccc2CCc2ccc(NC(=O)OC)cc21`, which inhibition is on record?
The inhibition was 6.36%.

`COC(=O)/C(=C\Nc1ccc(Cl)cc1Cl)NC(=O)c1ccc(Cl)cc1Cl` was tested. Which inhibition did it give?
The inhibition was 6.46%.

How did the inhibition turn out when `COc1ccc(/C=C2/SC(=S)N(n3c(C)ccc3C)C2=O)cc1` was run?
The inhibition was 12.7%.

For `O=C(CSc1cccc2cccnc12)N/N=C/c1cccc(O)c1`, which inhibition is on record?
The inhibition was 3.2%.

Which inhibition does the source give for `O=C(COc1cccc2cccnc12)N/N=C/c1ccccc1O` here?
The inhibition was 0.79%.

For `NNC(=O)c1ccc(CSc2cccc3cccnc23)cc1`, which inhibition is on record?
The inhibition was 8.28%.

Which inhibition does the source give for `O=C(N/N=C/c1ccccc1Br)c1ccc(CSc2cccc3cccnc23)cc1` here?
Its inhibition is 8.68%.

For `O=C(CSc1cccc2cccnc12)N/N=C/c1ccncc1`, which inhibition is on record?
Its inhibition is 13.8%.

With `COc1cccc(/C=N/NC(=O)CSc2cccc3cccnc23)c1` as the compound, how does the inhibition read?
The inhibition was 14.4%.

`O=C(CSc1cccc2cccnc12)N/N=C/c1ccc(F)cc1` was tested. Which inhibition did it give?
Its inhibition is 5.35%.

With `COc1ccc(/C=N/NC(=O)COc2cccc3cccnc23)cc1OC` as the compound, how does the inhibition read?
The inhibition was 16.2%.

How did the inhibition turn out when `COc1ccc(NC(=O)CN(C)C(=O)Cc2ccc3c(c2)OCCO3)cc1` was run?
The inhibition was 4.23%.

`CSCC(=O)N1CCc2ccc(NC(=O)c3ccccc3Cl)cc2C1` was tested. Which inhibition did it give?
The inhibition was 3.34%.

Which inhibition does the source give for `COc1ccccc1NC(=O)CCS(=O)(=O)c1cc2c(cc1Cl)NC(=O)CO2` here?
Its inhibition is -2.36%.

For `Cn1nc(C(=O)NC2=NCCS2)ccc1=O`, which inhibition is on record?
Its inhibition is 16.5%.

Which inhibition does the source give for `CC1(C)CC(NC(=O)COc2ccc3ccccc3c2)CC(C)(C)N1` here?
Its inhibition is 12.2%.

`COc1ccc(NC(=O)CSc2nc3sc(C)cc3c(=O)n2C)cc1` was tested. Which inhibition did it give?
Its inhibition is 8.62%.

`CC(CC(=O)NC(C)c1ccc2c(c1)OCCO2)c1ccccc1` (stereo unspecified) was tested. Which inhibition did it give?
The inhibition was 7.67%.

`O=S(=O)(c1ccccc1OC(F)(F)F)N1CCN(c2ccnc3cc(Cl)ccc23)CC1` was tested. Which inhibition did it give?
The inhibition was 4.46%.

For `Cc1nc(=O)c(-c2ccccc2)c(C)n1Cc1ccccc1`, which inhibition is on record?
The inhibition was 1.9%.

How did the inhibition turn out when `O=C(COc1ccccc1[N+](=O)[O-])N/N=C/c1ccc(O)c([N+](=O)[O-])c1` was run?
The inhibition was 7.71%.

`O=C(COc1ccccc1[N+](=O)[O-])N/N=C/c1ccncc1` was tested. Which inhibition did it give?
The inhibition was 25.8%.

`Cc1cc2c(Nc3ccccc3)ncnc2s1` was tested. Which inhibition did it give?
Its inhibition is -2.89%.

With `Cc1cc2c(Nc3cccc(O)c3)ncnc2s1` as the compound, how does the inhibition read?
Its inhibition is 26.2%.

How did the inhibition turn out when `CCc1cc2c(Nc3ccccc3O)nc(C)nc2s1` was run?
The inhibition was 9.83%.

Which inhibition does the source give for `CCc1cc2c(NCc3ccccc3)nc(C)nc2s1` here?
Its inhibition is 17.6%.

`O=C(OCc1nnc(-c2ccccc2)o1)c1ccc(CO)cc1` was tested. Which inhibition did it give?
Its inhibition is 3.3%.

`CCO[C@H]1OC(C(=O)NCc2nc3ccccc3[nH]2)=C[C@@H](c2ccccc2)[C@@H]1CCCO` was tested. Which inhibition did it give?
The inhibition was 1.96%.

`COc1ccc(C(=O)OCC(=O)c2c(N)n(C)c(=O)n(C)c2=O)cc1OC` was tested. Which inhibition did it give?
Its inhibition is -4.08%.

Which inhibition does the source give for `CCOc1ccc(C(=O)OCC(=O)c2c(N)n(C)c(=O)n(C)c2=O)cc1OCC` here?
Its inhibition is 1.22%.

For `O=C(NC(=S)Nc1ccc(S(=O)(=O)N2CCCCC2)cc1)c1ccc(Cl)cc1`, which inhibition is on record?
Its inhibition is 1.56%.

`COC(=O)c1ccc(CN2C(=O)c3ccccc3C2=O)o1` was tested. Which inhibition did it give?
Its inhibition is 10.1%.

`CSc1nc(-c2ccccc2)nc(NC(=O)c2ccccc2)c1C(C)=O` was tested. Which inhibition did it give?
The inhibition was 5.31%.

Which inhibition does the source give for `COC(=O)C1=C[C@@H](C(=O)OC)[C@@H]2C3=C(C(=O)[C@]2(CC(C)C)NC(=O)c2ccccc2)[C@H](C)n2c(=O)n(-c4ccccc4)c(=O)n2[C@@H]3C1` here?
Its inhibition is 19.3%.

For `C/C(=N\NC(=O)c1nnn(-c2nonc2N)c1-c1cccs1)c1cccnc1`, which inhibition is on record?
The inhibition was -7.39%.

For `CN1C(=O)N(C)c2cccc3cccc1c23`, which inhibition is on record?
Its inhibition is 21.8%.

How did the inhibition turn out when `CC1N(C)c2cccc3cccc(c23)N1C` was run?
Its inhibition is 32.1%.

How did the inhibition turn out when `OC(COCc1ccc2c(c1)OCO2)CN1CCCCC1` (stereo unspecified) was run?
Its inhibition is 4.66%.

Which inhibition does the source give for `COc1ccc(S(=O)(=O)NNC(=O)Cc2csc(C)n2)cc1[N+](=O)[O-]` here?
Its inhibition is 10.2%.

`CCN1CCN(c2cc(C)c3cc(NC(=O)Cc4ccc(OC)c(OC)c4)ccc3n2)CC1` was tested. Which inhibition did it give?
Its inhibition is 2.02%.

How did the inhibition turn out when `CC1C(=O)OC(c2ccc(Br)cc2)C(C)(C)C1=O` (stereo unspecified) was run?
The inhibition was 29.1%.

`CCOc1ccc2c(c1)C(c1ccccc1)=NNC(c1ccccc1)=N2` was tested. Which inhibition did it give?
The inhibition was 4.86%.

How did the inhibition turn out when `O=C(CSc1nc2c(c(=O)[nH]1)CCC2)Nc1ccc(F)cc1` was run?
The inhibition was 22%.

With `Cc1cc(C)c2c(=O)[nH]c(SCC(=O)Nc3ccc(N(C)C)cc3)nc2n1` as the compound, how does the inhibition read?
The inhibition was 31.4%.

How did the inhibition turn out when `CCN(CC)c1ccc(NC(=O)CSc2nc(C)cc(=O)[nH]2)cc1` was run?
Its inhibition is 35.5%.

`Cc1cc(C)n2c(SCC(=O)Nc3ccc(F)cc3)nnc2n1` was tested. Which inhibition did it give?
The inhibition was 8.2%.

`CCN(c1ccc(NC(=O)CSc2nnc3nc(C)cc(C)n23)cc1)C(C)C` was tested. Which inhibition did it give?
Its inhibition is 36%.

How did the inhibition turn out when `CC(C)c1ccc(NC(=O)CSc2nc3c(c(=O)[nH]2)CCC3)cc1` was run?
The inhibition was 10.4%.

`CCc1nc(SCC(=O)Nc2ccc(N(C)C)cc2)c2ccccc2n1` was tested. Which inhibition did it give?
The inhibition was 18.1%.

`CC(=O)Nc1ccc(NC(=O)CSc2nc3nc(C)cc(C)c3c(=O)[nH]2)cc1` was tested. Which inhibition did it give?
Its inhibition is 9.68%.
